# Publication PMC7862700, “An all-to-all approach to the identification of sequence-specific readers for epigenetic DNA modifications on cytosine”
# Assays:
# Assay in all cases: DAPPL (digital affinity profiling via proximity ligation, sequencing); 10 mM Tris-HCl pH 7.5, 50 mM NaCl, 1 mM DTT, 4% glycerol, room temperature, 30 min; GST-TFs on glutathione beads, 16-mer random dsDNA library, 0.1% formaldehyde crosslink after washing; high values mean tight binding
# [1] = target: T1, FEV (Homo sapiens, UniProt Q99581 1-238); details: protein: recombinant; tags: N-terminal GST; dsDNA, one strand shown
# T1 sequence: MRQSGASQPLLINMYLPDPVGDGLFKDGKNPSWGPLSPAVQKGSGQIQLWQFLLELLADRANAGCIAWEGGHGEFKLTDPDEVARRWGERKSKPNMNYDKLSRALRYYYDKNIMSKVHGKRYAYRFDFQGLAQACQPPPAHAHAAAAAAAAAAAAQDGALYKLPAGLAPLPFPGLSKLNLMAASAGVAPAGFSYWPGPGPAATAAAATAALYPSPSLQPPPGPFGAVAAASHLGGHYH
# In short: (§1)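 Human transcription factors were made in yeast as GST fusions, captured on glutathione beads and barcoded with DNA. With a tag-only sample included, the pool was incubated with 200 nmole of a random double-stranded 16-mer DNA library in Tris/NaCl/DTT/glycerol buffer at room temperature for 30 min, then crosslinked with 0.1% formaldehyde after washing, ligated by proximity, amplified and sequenced. For binding signal, each hexamer's read frequency for a factor is divided by its frequency for the tag-only sample.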
# [2] = target: ETV5 (Homo sapiens, UniProt P41161 1-510); details: protein: recombinant; tags: N-terminal GST; dsDNA, one strand shown
# In short: as §1
# [3] = target: HSF1 (Homo sapiens, UniProt Q00613 1-529); details: protein: recombinant; tags: N-terminal GST; chain copies: 3; dsDNA, one strand shown
# In short: as §1
# [4] = target: T2, SPIC (Homo sapiens, UniProt Q8N5J4 1-248); details: protein: recombinant; tags: N-terminal GST; dsDNA, one strand shown
# T2 sequence: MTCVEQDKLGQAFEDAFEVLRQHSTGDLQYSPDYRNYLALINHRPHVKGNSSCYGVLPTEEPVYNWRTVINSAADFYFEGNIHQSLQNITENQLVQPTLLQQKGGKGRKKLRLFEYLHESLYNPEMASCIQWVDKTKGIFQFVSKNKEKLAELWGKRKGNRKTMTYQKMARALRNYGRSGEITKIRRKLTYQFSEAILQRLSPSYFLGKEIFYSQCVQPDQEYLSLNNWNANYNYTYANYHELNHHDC
# In short: as §1
# [5] = target: ELF4 (Homo sapiens, UniProt Q99607 1-663); details: protein: recombinant; tags: N-terminal GST; dsDNA, one strand shown
# In short: as §1
# [6] = target: T3, ELK4 (Homo sapiens, UniProt P28324-2 1-405); details: protein: recombinant; tags: N-terminal GST; dsDNA, one strand shown
# T3 sequence: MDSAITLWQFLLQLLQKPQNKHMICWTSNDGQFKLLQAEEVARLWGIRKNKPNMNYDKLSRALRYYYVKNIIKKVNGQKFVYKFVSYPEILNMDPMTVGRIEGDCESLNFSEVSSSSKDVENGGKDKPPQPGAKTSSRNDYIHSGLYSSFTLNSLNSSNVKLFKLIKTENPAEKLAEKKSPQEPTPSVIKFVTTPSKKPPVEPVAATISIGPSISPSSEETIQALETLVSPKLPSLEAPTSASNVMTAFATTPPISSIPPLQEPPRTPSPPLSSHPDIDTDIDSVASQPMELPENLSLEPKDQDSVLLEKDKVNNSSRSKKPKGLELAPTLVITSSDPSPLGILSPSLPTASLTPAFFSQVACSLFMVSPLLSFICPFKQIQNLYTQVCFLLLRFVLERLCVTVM
# In short: as §1
# [7] = target: T4, ETV2 (Homo sapiens, UniProt O00321 1-342); details: protein: recombinant; tags: N-terminal GST; dsDNA, one strand shown
# T4 sequence: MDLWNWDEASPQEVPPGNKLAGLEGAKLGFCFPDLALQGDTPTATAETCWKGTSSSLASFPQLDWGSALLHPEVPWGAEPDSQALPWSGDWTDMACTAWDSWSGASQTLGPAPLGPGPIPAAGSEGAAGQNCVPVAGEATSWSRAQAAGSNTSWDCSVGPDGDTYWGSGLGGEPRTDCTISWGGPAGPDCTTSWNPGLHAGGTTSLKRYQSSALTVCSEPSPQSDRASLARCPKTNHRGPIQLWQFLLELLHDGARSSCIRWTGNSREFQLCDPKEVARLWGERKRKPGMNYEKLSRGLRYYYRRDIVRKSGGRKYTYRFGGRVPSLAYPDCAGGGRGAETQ
# In short: as §1
# [8] = target: T5, ELF3 (Homo sapiens, UniProt P78545 1-371); details: protein: recombinant; tags: N-terminal GST; dsDNA, one strand shown
# T5 sequence: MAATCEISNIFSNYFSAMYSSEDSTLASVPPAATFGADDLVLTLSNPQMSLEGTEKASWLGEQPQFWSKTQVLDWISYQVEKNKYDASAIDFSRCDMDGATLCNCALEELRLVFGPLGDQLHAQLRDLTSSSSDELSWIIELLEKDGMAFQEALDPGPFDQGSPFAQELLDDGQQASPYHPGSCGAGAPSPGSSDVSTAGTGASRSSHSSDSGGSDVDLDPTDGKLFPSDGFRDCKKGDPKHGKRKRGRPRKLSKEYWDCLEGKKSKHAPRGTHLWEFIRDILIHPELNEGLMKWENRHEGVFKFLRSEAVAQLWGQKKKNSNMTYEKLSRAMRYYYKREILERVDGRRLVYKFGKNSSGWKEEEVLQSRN
# In short: as §1
# [9] = target: CRX (Homo sapiens, UniProt O43186 1-299); details: protein: recombinant; tags: N-terminal GST; dsDNA, one strand shown
# In short: as §1
# [10] = target: ETV1 (Homo sapiens, UniProt P50549 1-477); details: protein: recombinant; tags: N-terminal GST; dsDNA, one strand shown
# In short: as §1
# CRX, sequence (O43186 whole entry): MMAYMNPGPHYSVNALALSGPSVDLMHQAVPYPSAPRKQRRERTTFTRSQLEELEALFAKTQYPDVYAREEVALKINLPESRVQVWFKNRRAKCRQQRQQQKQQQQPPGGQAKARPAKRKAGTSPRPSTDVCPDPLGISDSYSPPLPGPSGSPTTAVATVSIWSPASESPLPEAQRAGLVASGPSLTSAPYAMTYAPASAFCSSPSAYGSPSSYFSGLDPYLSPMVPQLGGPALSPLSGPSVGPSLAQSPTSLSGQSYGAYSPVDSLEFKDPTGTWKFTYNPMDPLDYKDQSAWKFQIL
# ELF4, sequence (Q99607 whole entry): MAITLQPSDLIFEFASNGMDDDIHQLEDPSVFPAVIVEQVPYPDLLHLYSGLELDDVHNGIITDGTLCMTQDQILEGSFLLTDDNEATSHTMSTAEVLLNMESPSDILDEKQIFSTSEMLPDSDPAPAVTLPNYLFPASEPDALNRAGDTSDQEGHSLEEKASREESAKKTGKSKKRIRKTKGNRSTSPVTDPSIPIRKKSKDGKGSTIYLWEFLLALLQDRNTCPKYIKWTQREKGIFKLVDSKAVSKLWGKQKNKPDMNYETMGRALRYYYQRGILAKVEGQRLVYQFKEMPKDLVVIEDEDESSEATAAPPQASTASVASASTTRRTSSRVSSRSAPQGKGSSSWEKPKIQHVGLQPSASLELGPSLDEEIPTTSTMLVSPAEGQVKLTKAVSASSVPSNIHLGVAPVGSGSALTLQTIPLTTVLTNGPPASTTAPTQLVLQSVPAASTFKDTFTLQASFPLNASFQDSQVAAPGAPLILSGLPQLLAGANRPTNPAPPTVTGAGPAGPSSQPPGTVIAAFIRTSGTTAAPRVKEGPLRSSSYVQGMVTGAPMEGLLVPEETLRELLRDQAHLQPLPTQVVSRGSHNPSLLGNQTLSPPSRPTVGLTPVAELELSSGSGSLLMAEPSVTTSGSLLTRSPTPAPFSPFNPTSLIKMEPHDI
# ETV1, sequence (P50549 whole entry): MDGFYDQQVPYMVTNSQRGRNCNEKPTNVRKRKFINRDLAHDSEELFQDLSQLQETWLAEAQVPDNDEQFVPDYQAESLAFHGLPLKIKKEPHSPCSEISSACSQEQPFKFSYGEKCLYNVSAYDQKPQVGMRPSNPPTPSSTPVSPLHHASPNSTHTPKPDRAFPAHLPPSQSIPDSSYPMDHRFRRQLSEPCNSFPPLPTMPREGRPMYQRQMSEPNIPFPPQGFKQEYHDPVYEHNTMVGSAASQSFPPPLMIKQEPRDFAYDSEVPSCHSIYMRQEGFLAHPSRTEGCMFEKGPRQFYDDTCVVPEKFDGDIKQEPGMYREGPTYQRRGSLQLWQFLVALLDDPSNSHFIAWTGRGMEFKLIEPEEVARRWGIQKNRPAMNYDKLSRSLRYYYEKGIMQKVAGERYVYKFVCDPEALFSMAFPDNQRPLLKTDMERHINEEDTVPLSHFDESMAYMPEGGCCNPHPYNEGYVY
# ETV5, sequence (P41161 whole entry): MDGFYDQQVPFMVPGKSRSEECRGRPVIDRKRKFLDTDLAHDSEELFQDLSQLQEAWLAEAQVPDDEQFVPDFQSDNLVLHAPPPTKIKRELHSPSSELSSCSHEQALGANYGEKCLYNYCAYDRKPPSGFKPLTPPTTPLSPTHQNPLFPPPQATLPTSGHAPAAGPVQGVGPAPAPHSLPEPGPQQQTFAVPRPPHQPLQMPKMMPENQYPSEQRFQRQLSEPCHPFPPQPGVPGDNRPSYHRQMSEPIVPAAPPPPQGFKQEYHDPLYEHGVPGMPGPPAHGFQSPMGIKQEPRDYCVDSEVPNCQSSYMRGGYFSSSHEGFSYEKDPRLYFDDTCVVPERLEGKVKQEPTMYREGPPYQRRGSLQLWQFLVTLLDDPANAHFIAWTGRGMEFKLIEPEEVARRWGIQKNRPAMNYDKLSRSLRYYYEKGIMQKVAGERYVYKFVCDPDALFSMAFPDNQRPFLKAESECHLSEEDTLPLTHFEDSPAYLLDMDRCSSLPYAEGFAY
# HSF1, sequence (Q00613 whole entry): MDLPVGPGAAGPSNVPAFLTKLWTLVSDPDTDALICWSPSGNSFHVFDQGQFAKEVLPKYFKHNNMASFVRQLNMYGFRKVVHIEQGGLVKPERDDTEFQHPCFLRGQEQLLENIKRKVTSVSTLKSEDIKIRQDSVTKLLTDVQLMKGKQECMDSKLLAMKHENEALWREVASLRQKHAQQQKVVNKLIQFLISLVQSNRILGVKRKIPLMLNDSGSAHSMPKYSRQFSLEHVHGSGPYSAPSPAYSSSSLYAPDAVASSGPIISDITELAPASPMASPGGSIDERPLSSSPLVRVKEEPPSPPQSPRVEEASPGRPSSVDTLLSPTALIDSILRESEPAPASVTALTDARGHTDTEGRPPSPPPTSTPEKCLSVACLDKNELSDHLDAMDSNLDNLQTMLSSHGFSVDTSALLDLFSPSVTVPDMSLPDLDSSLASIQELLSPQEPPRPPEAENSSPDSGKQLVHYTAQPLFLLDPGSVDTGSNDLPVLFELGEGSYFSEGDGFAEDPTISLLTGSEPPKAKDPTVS
sequence,measurement,setting,value
TAATGA,binding signal,[1],"1.12 fold enrichment (6-mer frequency, TF over GST control)"
same,binding signal,[2],"1.12 fold enrichment (6-mer frequency, TF over GST control)"
same,binding signal,[3],"1.37 fold enrichment (6-mer frequency, TF over GST control)"
same,binding signal,[4],"1.11 fold enrichment (6-mer frequency, TF over GST control)"
same,binding signal,[5],"1.17 fold enrichment (6-mer frequency, TF over GST control)"
same,binding signal,[6],"1.12 fold enrichment (6-mer frequency, TF over GST control)"
same,binding signal,[7],"1.13 fold enrichment (6-mer frequency, TF over GST control)"
same,binding signal,[8],"1.12 fold enrichment (6-mer frequency, TF over GST control)"
same,binding signal,[9],"1.7 fold enrichment (6-mer frequency, TF over GST control)"
same,binding signal,[10],"1.19 fold enrichment (6-mer frequency, TF over GST control)"
